From PubChem BioAssay AID624305 (National Center for Advancing Translational Sciences (NCATS), 2012)
Inconclusive results are not listed. Unmarked numbers belong to inactive results. The source made the active and inactive calls. The call rests on the fitted dose curve; in most records, active means well fitted activation curve with a large enough effect; inconclusive means small, poorly fitted or top-dose-only effect; inactive means no such curve, though single readings can be large or run the other way.

Experiment: qHTS assay for re-activators of p53 using a Luc reporter: Hit Validation; further: nearly all actives have a fitted effect of over 75% in size; on activation: 0% is about no effect
Conditions: p53-responsive luciferase reporter cells, luminescence, H1299 line expressing heat-sensitive Ala138Val p53; series mostly up to 46.1 µM
Source text: The p53 tumor suppressor plays a key role in suppression of tumorigenesis and in human carcinogenesis. It is frequently found inactivated in human cancers, mainly by point mutation. These point mutations are found in a wide variety of human cancers and a majority of them affect the DNA binding domain of the protein. The point mutations either alter native p53 conformation or abolish DNA contact. Additionally, cancer cells with p53 mutations are more resistant to chemo-radiation therapies.
In order to find activators to reactivate this important protein, a cell-based screen for p53-dependent luciferase-reporter expression was developed. A p53-null H1299 lung cancer cell line was stably co-transfected with a temperature sensitive p53 mutant, p53-A138V, and a p53-responsive BP100-luciferase reporter. This cell model has previously been characterized in a gene chip profiling experiment for p53 activation. By lowering the culture temperature from 37 deg C (mutant p53 conformation) to 32 deg C (w.t. p53 conformation), a 30-60 fold increase in activation of luciferase activity is observed. At assay temperate, 37 deg C, basal reporter expression is very low and after the addition of detection reagent, a luminescent read-out is carried out. This is the hit validation assay, confirming the hits identified from the primary screen.
NIH Chemical Genomics Center [NCGC]
NIH Molecular Libraries Probe Production Centers Network [MLPCN]
Assay Provider (PI): Yi Sung, University of Michigan at Ann Arbor
5ul of 1000 cells per well are dispensed in all wells except column 4, into white solid-bottom TC-treated Kalypsys plates. The cells are kept in Opti-MEM and supplemented with 10% FBS and dispensed using a Multidrop (Thermo). Then using the Kalypsys pin-tool, 23nl of compounds are pinned. The compounds are starting concentration at 10mM, with 1:5 dilution, 4 points, and the control compound nocodazole is pinned in column 1 at 25mM, 1:3 dilution, in duplicate, 25mM nocodazole is pinned in column 2. Please note, all concentrations are working concentrations. 5ul of 1pM purified luciferase enzyme is dispensed using the Kalypsys dispenser in column 4. Plates are incubated for 24 hrs at 37 deg C, 5% CO2, and 95% humidity. Then 4ul of the detection reagent Amplite (ABD Bioquest) is added using the Kalypsys dispenser. Plates are incubated for 10 min at ambient room temperature and are then read on the ViewLux (Perkin Elmer) using a clear filter for a luminescent read-out.
Potency means the concentration at half of the fitted maximal effect.

| SMILES | Potency | activation |
| --- | --- | --- |
| O=c1cc(-c2ccc3c(c2)OCCO3)oc2ccc(Cl)cc12 | 0.82 µM (active) |  |
| O=C(COc1ccccc1Cl)Nc1ccc(Cl)cn1 | 20.6 µM (active) |  |
| COc1ccccc1NS(=O)(=O)c1ccc(C(=O)Nc2ncccc2O)cc1 | inactive |  |
| Cc1cc(C(=O)NC2CCCCC2)c(C)n1-c1ccc(F)cc1 | 8.2 µM (active) |  |
| CCOC(=O)C1=C(C)Nc2ncnn2C1c1c[nH]c2ccccc12 (stereo not given) | inactive |  |
| C=CCNC(=S)N/N=C(\C)c1ccccn1 | 6.51 µM (active) |  |
| O=C(NNc1c2ccccc2nc2ccccc12)c1ccc(O)cc1 | inactive |  |
| O=C(N/N=C/c1cn(-c2ccccc2)nc1-c1cc2ccccc2o1)c1ccccc1Br | 7.31 µM (active) |  |
| CC12CN(C(=O)c3cccc([N+](=O)[O-])c3)C3(C#N)CC1CCC23C (stereo not given) | inactive |  |
| CCCOc1ccc(-c2cc3onc(-c4ccccc4)c3c(=O)n2C)cc1 | 5.8 µM (active) |  |
| CCCCc1ccc(NC(=S)N2CCCC(CO)C2)cc1 (stereo not given) | 0.651 µM (active) |  |
| O=C(CC(=O)c1ccccc1O)c1cccc(F)c1 | inactive |  |
| CCOc1ccc(NC(=O)/C=C/c2ccccc2)c([N+](=O)[O-])c1 | 5.17 µM (active) |  |
| O=C(NN=C1CCCCCC1)c1cccs1 |  | 12.5% [at 9.22 µM] |
| O=C(Nc1ccc(N2CCCCCC2)cc1)c1ccc[nH]1 | 1.16 µM (active) |  |
| O=C(O)c1ccc(N/N=C/c2ccc3ncccc3c2)cc1 | 0.184 µM (active) |  |
| CC1(C)NC(=O)N(CC(=O)N2CCN(S(=O)(=O)c3ccccc3C(F)(F)F)CC2)C1=O | inactive |  |
| Clc1ccc(OCc2cc(-c3ccccc3)no2)c(Cl)c1 | 1.16 µM (active) |  |
| CCCCCCC1CC(/C(C)=N\NC(N)=O)OC1=O (stereo not given) | inactive |  |
| CC(=O)OCC(=O)Nc1ccc(N=Nc2ccccc2)cc1 | 0.651 µM (active) |  |

| SMILES | Potency | activation |
| --- | --- | --- |
| COc1ccc(/C(O)=C2/C(=O)C(=O)N(CCN3CCOCC3)C2c2ccccn2)cc1 (stereo not given) | inactive |  |
| COc1ccc(CCC(C)NCC(C)c2ccccc2)cc1 (stereo not given) | inactive |  |
| CC(=O)c1ccc(N2Cc3ccccc3C2=NC(=O)c2cccs2)cc1 | inactive |  |
| Nc1cccc(-c2nc3ccc(C(=O)c4ccccc4)cc3[nH]2)c1 | 2.06 µM (active) |  |
| CCOc1ccc(-n2c(SCc3nc(-c4cccs4)no3)nnc2-c2ccncc2)cc1 | inactive |  |
| COc1ccc(S(=O)(=O)NC2CC(C)(C)NC(C)(C)C2)c2ccccc12 | inactive |  |
| Cc1cc(/C=C2/C(=O)NN(c3ccccc3)C2=O)c(C)n1-c1cccc(O)c1 | 10.3 µM (active) |  |
| Oc1ccccc1-c1cc(-c2ccccc2)n[nH]1 | 3.66 µM (active) |  |
| Nc1nc(-c2ccc([N+](=O)[O-])cc2)cs1 | inactive |  |
| O=C(O)/C=C/c1nc(-c2ccccc2)n2ccccc12 | inactive |  |
| CCc1ccc(N=c2c([N+](=O)[O-])nn(-c3ccccc3)n2O)cc1 | 9.2 µM (active) |  |
| CC(C)N1CCc2c(sc(NC(=S)NC(=O)c3ccccc3)c2C#N)C1 |  | 7.78% [at 9.22 µM] |
| Cc1nn(-c2ccccc2)c(N2CCCC2)c1/C=N/NC(=O)c1cc(-c2ccccc2)nc2ccccc12 | inactive |  |
| Cn1c(Cc2cccs2)nnc1SCc1nc2ccccc2[nH]1 | inactive |  |
| CC(=O)Nc1ccc(SCC(=O)c2cc(C)n(-c3ccccc3)c2C)cc1 | 5.8 µM (active) |  |
| Cc1ccc(CNc2cc(C(=O)O)ccc2Cl)s1 | inactive |  |
| Cc1cc(C(F)(F)F)c(C#N)c(SCC(=O)Nc2nc3ccccc3s2)n1 | 1.46 µM (active) |  |
| Cc1ccc(C(=O)N2CC(=O)Nc3ccc(F)cc3C2c2ccc(F)cc2)cc1[N+](=O)[O-] (stereo not given) | inactive |  |
| O=C(N/N=C1\CCc2ccccc21)c1ccccc1O | 1.03 µM (active) |  |
| CC(=O)c1cccc(NC(=O)c2sc(Cl)nc2C)c1 | inactive |  |
